Measured values as given in PubChem BioAssay.
The source made the active and inactive calls. Unless noted, how the calls were made is not given here.

Assays:
[1] = compound effects on lung adenocarcinoma cell viability – A549, calcein-AM fluorescence, 48 h, basal, profiling panel (AID 1162); details: higher = more signal; further: test concentration not given here
[2] = compound effects on differentiated 3T3-L1 adipocyte viability – cell-based, 3T3-L1 adipocytes, calcein-AM fluorescence, 48 h, basal, profiling panel (AID 1163); details: 3T3-L1 adipocytes viability, higher = more signal; further: test concentration not given here
[3] = compound effects on hepatocellular carcinoma cell viability – HepG2, calcein-AM fluorescence, 48 h, basal, profiling panel (AID 1164); details: higher = more signal; further: test concentration not given here
[4] = compound effects on multiple myeloma cell viability – MM1S, calcein-AM fluorescence, 48 h, basal, profiling panel (AID 1165); details: higher = more signal;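 further: viability of MM1S multiple myeloma cells under basal unstimulated conditions; test concentration not given here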
[5] = calcein-AM signal in unstimulated myeloma cells – cell-based, calcein-AM fluorescence, 48 h, PK04 Diversity Set, profiling panel (AID 1166); details: RPMI8226 myeloma viability, higher = more signal;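 further: cells grown under basal conditions without added stimulus; test concentration not given here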
[6] = JC-1 mitochondrial signal, unstimulated HepG2 cells – cell-based, JC-1 fluorescence, 24 h, 100 nL compound, profiling panel (AID 1167); details: HepG2 mitochondrial potential, higher = more signal; further: test concentration not given here
[7] = JC-1 mitochondrial signal, unstimulated adipocytes – cell-based, JC-1 fluorescence, 3T3-L1 adipocytes, 24 h, 100 nL compound, profiling panel (AID 1168); details: JC-1 mitochondrial fluorescence, higher = more signal, called active from +8 up or from −8 down; further: test concentration not given here
[8] = JC-1 mitochondrial signal, unstimulated myeloma cells – cell-based, JC-1 fluorescence, RPMI8226, 24 h, 100 nL compound, profiling panel (AID 1169); details: JC-1 mitochondrial potential fluorescence, higher = more signal; further: test concentration not given here
[9] = JC-1 mitochondrial signal, unstimulated MM1S myeloma – cell-based, JC-1 fluorescence, 24 h, 100 nL compound, profiling panel (AID 1170); details: MM1S mitochondrial potential, higher = more signal; further: test concentration not given here
[10] = resazurin metabolic signal in A549 cells – cell-based, resazurin fluorescence, 24 h, PK04 Diversity Set, profiling panel (AID 1171); details: A549 viability, higher = more signal, called active from +8 up or from −8 down; further: test concentration not given here
[11] = resazurin metabolic signal in HepG2 cells – cell-based, resazurin fluorescence, 24 h, PK04 Diversity Set, profiling panel (AID 1172); details: HepG2 viability, higher = more signal; further: test concentration not given here
[12] = budding yeast growth changes without added modifier – OD600, strain BY4716, 24 h, basal condition, primary screen (AID 1173); details: S. cerevisiae BY4716 growth, OD600, 24 h; higher = more signal, called active from +8 up or from −8 down
[13] = viability profiling in MM1S myeloma cells – cell-based, resazurin fluorescence, basal, 24 h, PK04 Diversity Set, profiling panel (AID 1174); details: higher = more signal, called active from +8 up or from −8 down; further: test concentration not given here
[14] = molecular target: Dihydroorotate dehydrogenase (quinone), mitochondrial (Plasmodium falciparum (isolate 3D7)) (UniProt Q08210); experiment: inhibition of P. falciparum DHODH – biochemical, C-terminal His tag, absorbance 600 nm, primary screen (AID 1175); details: PfDHODH enzyme, DCIP absorbance 600 nm; higher = more signal, called active from +8 up or from −8 down;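 further: recombinant parasite enzyme with a five histidine tag at its C terminus; test concentration not given here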
[15] = inhibition of PAO1 biofilm formation – strain PAO1, LB-PBS medium, absorbance 600 nm, primary screen (AID 1176); further: test concentration not given here; details: P. aeruginosa PAO1 growth/biofilm, A600, 12 h; higher = more signal
[16] = growth modulation of vineyard yeast isolate – strain RM11-1a, OD600, basal, 24 h, primary screen (AID 1177);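 further: cultures grown under basal conditions with no added stressor; test concentration not given here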; details: S. cerevisiae RM11-1a growth, OD600, 24 h; higher = more signal, called active from +8 up or from −8 down
[17] = growth of efflux-deficient E. coli DRC39 – strain DRC39, OD650, 24 h, E. coli filamentation inducers, primary screen (AID 1178);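 further: growth measured as culture turbidity by optical density at 650 nm; test concentration not given here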; details: E. coli DRC39 acrAB, higher = more signal, called active from +8 up or from −8 down
[18] = growth of efflux-deficient E. coli DRC39 – strain DRC39, OD650, 48 h, E. coli filamentation inducers, primary screen (AID 1179);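 further: screen aims at cell division blockers that make cells filament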; details: E. coli DRC39 delta-acrAB growth, higher = more signal, called active from +8 up or from −8 down
[19] = viability profiling in RPMI8226 myeloma cells – cell-based, resazurin fluorescence, basal, 24 h, PK04 Diversity Set, profiling panel (AID 1180); details: higher = more signal;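 further: RPMI8826 multiple myeloma cell line at 5000 cells per well; test concentration not given here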
[20] = molecular target: E3 ubiquitin-protein ligase XIAP (Homo sapiens) (UniProt P98170); experiment: small molecules binding XIAP protein – biophysical, small-molecule microarray, fluorescence 635 nm, primary screen (AID 1181); details: higher = more signal;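 further: score merges 667 nm emission and signal to noise over triplicate slides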
Chain of E3 ubiquitin-protein ligase XIAP (Homo sapiens) (P98170 whole entry, looked up): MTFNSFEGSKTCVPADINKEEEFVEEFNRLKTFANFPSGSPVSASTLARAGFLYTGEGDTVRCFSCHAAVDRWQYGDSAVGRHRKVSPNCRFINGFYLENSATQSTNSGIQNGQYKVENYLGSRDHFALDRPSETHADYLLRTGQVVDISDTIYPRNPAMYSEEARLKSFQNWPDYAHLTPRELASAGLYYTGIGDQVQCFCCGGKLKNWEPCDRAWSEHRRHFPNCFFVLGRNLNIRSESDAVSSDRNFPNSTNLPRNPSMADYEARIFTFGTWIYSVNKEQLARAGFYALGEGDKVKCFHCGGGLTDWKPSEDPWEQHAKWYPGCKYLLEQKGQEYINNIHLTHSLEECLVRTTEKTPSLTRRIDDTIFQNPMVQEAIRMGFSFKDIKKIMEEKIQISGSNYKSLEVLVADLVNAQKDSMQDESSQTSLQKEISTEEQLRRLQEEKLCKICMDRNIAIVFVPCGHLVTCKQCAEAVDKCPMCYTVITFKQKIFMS

Chain of Dihydroorotate dehydrogenase (quinone), mitochondrial (Plasmodium falciparum (isolate 3D7)) (Q08210 whole entry, looked up): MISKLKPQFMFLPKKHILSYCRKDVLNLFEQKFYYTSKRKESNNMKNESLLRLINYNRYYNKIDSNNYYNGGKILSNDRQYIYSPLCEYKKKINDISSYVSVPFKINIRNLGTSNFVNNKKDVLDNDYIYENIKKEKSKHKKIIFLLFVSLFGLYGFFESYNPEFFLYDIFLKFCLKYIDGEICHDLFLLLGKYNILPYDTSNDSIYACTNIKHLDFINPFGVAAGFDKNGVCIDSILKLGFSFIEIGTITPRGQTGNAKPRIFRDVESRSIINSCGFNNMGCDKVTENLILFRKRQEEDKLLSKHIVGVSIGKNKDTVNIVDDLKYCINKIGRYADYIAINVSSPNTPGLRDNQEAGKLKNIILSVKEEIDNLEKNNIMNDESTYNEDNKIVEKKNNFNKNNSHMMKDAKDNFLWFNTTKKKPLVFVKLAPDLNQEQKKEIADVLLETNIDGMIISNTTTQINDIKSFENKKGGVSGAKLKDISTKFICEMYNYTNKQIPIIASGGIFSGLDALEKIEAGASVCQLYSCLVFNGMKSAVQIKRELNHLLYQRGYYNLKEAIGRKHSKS

SMILES | z-score [1] | z-score [2] | z-score [3] | z-score [4] | z-score [5] | z-score [6] | z-score [7] | z-score [8] | z-score [9] | z-score [10] | z-score [11] | z-score [12] | z-score [13] | composite z-score [14] | z-score [15] | z-score [16] | z-score [17] | z-score [18] | z-score [19] | composite z-score [20]
CC(C)(C)OC(=O)CC[C@]1(C(N)=O)N=C(c2ccc(OCCCO)cc2)O[C@H]1c1ccccc1N=[N+]=[N-] | -0.263 | -0.251 | 0.934 | 0.381 | 0.882 | -0.445 | -0.109 (inactive) | -0.132 | -1 | 0.066 (inactive) | 0.551 | 0.0323 (inactive) | -0.446 (inactive) | 0.982 (inactive) | -0.0279 (inactive) | 0.979 (inactive) | 0.0489 (inactive) | 1.12 (inactive) | 0.596 | 0.333
C=CCNC(=O)[C@H]1[C@@H]2C(=O)O[C@@H](c3ccccc3)[C@@H](c3ccccc3)N2[C@@H](c2ccc(O)cc2)[C@]12C(=O)Nc1ccc(C#CCC(C(=O)OC)C(=O)OC)cc12 | 0.33 | -0.0589 | 0.102 | -2.95 | -4.12 | -0.922 | -0.363 (inactive) | -0.891 | 0.111 | 0.0955 (inactive) | -0.111 | 0.24 (inactive) | 0.0789 (inactive) | -7.4 (inactive) | 0.293 (inactive) | 0.249 (inactive) | -0.254 (inactive) | -0.0535 (inactive) | -3.01 | 0.256
COc1cccc(C)c1NC(=O)O[C@H]1[C@H](OC(=O)Nc2ccc3c(c2)OCO3)[C@H](OC(=O)Nc2ccc3c(c2)OCO3)[C@@H](OC)O[C@@H]1CO | -0.934 | 0.372 | -0.997 | -1.62 | -1.82 | -0.514 | 0.308 (inactive) | -0.136 | -0.724 | -0.654 (inactive) | -0.73 | 1.27 (inactive) | -0.494 (inactive) | -0.713 (inactive) | 0.606 (inactive) | 1.6 (inactive) | 0.84 (inactive) | -0.0834 (inactive) | -0.708 | 1.64
COc1ccc([Si](C)(C)[C@H]2[C@H](CC(=O)N(CCO)Cc3ccccc3)O[C@@]3(C(=O)N(c4ccccc4)c4ccccc43)[C@@H]2C)cc1 | -3.41 | -1.38 | -4.61 | -2.69 | -4.38 | -2.35 | 0.938 (inactive) | -1.11 | -2.27 | -3.43 (inactive) | -4.7 | 0.148 (inactive) | -8.42 (active) | 0.531 (inactive) | 0.838 (inactive) | 0.29 (inactive) | 0.997 (inactive) | -0.0322 (inactive) | -6.25 | 0.226
O=C1O[C@H](c2ccccc2)[C@H](c2ccccc2)N2[C@H]1[C@@H](C(=O)O)[C@]1(C(=O)Nc3ccccc31)[C@H]2c1ccc(OCCO)cc1 | -0.29 | 1.11 | -0.119 | 0.338 | -2.44 | -0.706 | 0.254 (inactive) | -0.295 | 0.0484 | 0.683 (inactive) | 0.0019 | -0.302 (inactive) | -0.0917 (inactive) | -0.652 (inactive) | 0.0485 (inactive) | -0.785 (inactive) | -0.545 (inactive) | -0.858 (inactive) | 1.16 | 0.18
COCCOC(=O)N1C(=O)[C@@]2(c3cc(C#CCCO)ccc31)[C@H](C(=O)N1CCN(c3ncccn3)CC1)[C@H]1C(=O)O[C@H](c3ccccc3)[C@H](c3ccccc3)N1[C@@H]2c1ccc(OCCO)cc1 | 0.451 | 0.474 | -0.442 | -1.07 | 0.863 | -1.02 | 0.0633 (inactive) | -0.185 | -1.02 | 0.427 (inactive) | 0.739 | 2.7 (inactive) | -0.632 (inactive) | -0.486 (inactive) | 1.17 (inactive) | 2.75 (inactive) | -0.77 (inactive) | -0.548 (inactive) | 0.555 | 0.0432
CCCC1(C(=O)OC)C=C2C(=C(C(C)C)C(=O)C2C)CN1 (stereo not given) | -1.47 | 0.273 | -0.0319 | 0.313 | -0.316 | -1.45 | -1.43 (inactive) | -0.613 | -0.458 | -0.898 (inactive) | -0.964 | 1.67 (inactive) | -1.13 (inactive) | -1.05 (inactive) | 0.495 (inactive) | 0.391 (inactive) | -0.314 (inactive) | 0.0752 (inactive) | -1.44 | 0.227
COc1c(C)cc(-c2cc3c(c(CCc4ccccc4)n2)[Si](C(C)C)(C(C)C)O[C@H]3c2ccccc2)cc1C | -0.216 | -0.945 | 0.297 | -3.19 | -3.11 | -2.39 | -0.729 (inactive) | -1.04 | -1.24 | 0.453 (inactive) | -0.0275 | 0.597 (inactive) | 0.135 (inactive) | 0.0798 (inactive) | 0.608 (inactive) | 1.42 (inactive) | -0.754 (inactive) | -0.744 (inactive) | -3.7 | -0.195
C=C(CCCC)/C(=C/C[C@@H](OC(C)=O)c1ccc(OCCO)cc1)c1cc(C(=O)OC)ccc1OC | -0.144 | -0.703 | 0.447 | -3.33 | -3.24 | 0.621 | -1.5 (inactive) | -0.826 | -1.3 | 0.293 (inactive) | 0.353 | -0.107 (inactive) | -1.36 (inactive) | -2.64 (inactive) | 0.862 (inactive) | -0.319 (inactive) | 0.173 (inactive) | 0.107 (inactive) | -0.808 | -0.0274
